Experimental findings from PubChem BioAssay (EPA / NIEHS) are described below.

Each structure is given as a SMILES string. Active and inactive are the calls of the source. Rule for the calls: active = hit-call score of the fitted dose curve at least 0.9, where 1 is the maximum; inactive = score below 0.9.

The first assay is described as follows: ATG_NF_kB_CIS: Attagene CIS-FACTORIAL HepG2 Assay for human Nuclear Factor Kappa B (NF-kB) (AID 2282991). Particulars: HepG2 Attagene cis-factorial NF-kB reporter mRNA; actives raise or lower the signal. An outline of the steps: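 Multiplexed cis-reporter assay in transiently transfected HepG2. 24 h treatment; RNA isolated, RT-PCR, labelled fragments resolved by CE. DMSO baseline.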
Regarding `CCOC(=O)C1CC(=O)C(=C(O)C2CC2)C(=O)C1` (configuration not stated), the compound was classed as inactive. Same read-out and setting: in the case of `CCCCCC/C=C/CCCCCCCC(=O)O` it was “inactive”; in that of `Oc1ccc(C2(c3ccc(O)c(C4CCCCC4)c3)CCCCC2)cc1C1CCCCC1`, “inactive”. In the case of `N#CCCOCCC#N`, the compound was called inactive. For the compound `CCCCCCCCCCCCCC[P+](CCCC)(CCCC)CCCC`, the call was inactive. Turning to `CCc1cc(Cc2cc(CC)c(N)c(CC)c2)cc(CC)c1N`, the call was inactive.

For `CC(C)(C)c1cc(Cc2cc(C(C)(C)C)c(O)c(C(C)(C)C)c2)cc(C(C)(C)C)c1O`, the outcome was inactive. In the case of `O=C1OC(=O)c2ccc3c4c(ccc1c24)C(=O)OC3=O`, the result was inactive. On to `OCCC(O)CO` (configuration not stated), for which the compound was called inactive.

As to `Cc1ccc(O)cn1`, the compound was classed as inactive. Turning to `CCOC(OCC)OCC`, the compound was called inactive. As to `Brc1ccccn1`, the outcome was inactive. Turning to `O=S(=O)(O)CCC(F)(F)C(F)(F)C(F)(F)C(F)(F)F`, the compound was called inactive.

As to `CCCCC(CC)COC(=O)c1ccc(N(C)C)cc1` (configuration not stated), the outcome was inactive. Turning to `CN(C)C(C)(C)CO`, the outcome was inactive. On to `N#Cc1ccccc1O`, for which the compound was classed as inactive. Regarding `CC(=O)CCC(C)C`, the call was inactive. With `O=c1[nH]cccc1O`, the outcome was inactive. On the same count and under the same terms, as for `CCOCN(C(=O)CS(=O)(=O)O)c1c(C)cccc1CC`, the entry is “inactive”; as for `c1ccc(C[P+](c2ccccc2)(c2ccccc2)c2ccccc2)cc1`, “inactive”. The same measure, in the same setting: as for `CCc1ccc(C)nc1`, the entry is “inactive”.

As for `Nc1c(Br)cc([N+](=O)[O-])cc1Br`, the compound was classed as inactive. On to `CC(=O)c1ccccc1N`, for which the call was inactive. The same measure, in the same setting: in the case of `OCC1CCCO1` (configuration not stated) it was “inactive”; in that of `CCCCCCCC/C=C\CCCCCCCC(=O)OCC(O)CO` (configuration not stated), “inactive”. The AC50 is the concentration giving half of the maximal activity seen. In the case of `O=C1c2ccccc2C(=O)c2c(Cl)cccc21`, the half-maximal activity concentration (AC50) was 4.35 µM (active). `OCCCCC(F)(F)C(F)(F)C(F)(F)C(F)(F)F`: the compound was called inactive. For `C[Si](C)O[Si](C)C`, the outcome was inactive. Turning to `CC(=O)C=O`, the result was inactive. On to `CCCCOC(=O)[C@H](C)O`, for which the compound was classed as inactive.

The next assay is described as follows: ATG_NRF2_ARE_CIS: Attagene CIS-FACTORIAL HepG2 Assay for human Nuclear Factor Erythroid 2 Related Factor 2 (NFR2) response to Antioxidant Response Elements (ARE) (AID 2282992).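 For AC50: reporter mRNA level measured by RT-PCR and capillary electrophoresis fluorescence.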 As to conditions: HepG2 Attagene ARE/NRF2 reporter, transcription factor activity; actives raise or lower the signal. The method in brief:
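HepG2 cells transiently transfected with multiplexed cis-element reporter constructs, 24 h after chemical dosing; reporter mRNA quantified by RT-PCR, fluorescent primer extension, HpaI digestion and capillary electrophoresis. Bidirectional fit relative to DMSO.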
For the compound `CCOC(=O)C1CC(=O)C(=C(O)C2CC2)C(=O)C1` (configuration not stated), the compound was classed as inactive.

In the case of `CCCCCC/C=C/CCCCCCCC(=O)O`, the compound was classed as inactive. For the compound `Oc1ccc(C2(c3ccc(O)c(C4CCCCC4)c3)CCCCC2)cc1C1CCCCC1`, the AC50 was 6.2 µM (active). With `N#CCCOCCC#N`, the outcome was inactive. As to `CCCCCCCCCCCCCC[P+](CCCC)(CCCC)CCCC`, the AC50 is 0.719 µM (active). As to `CCc1cc(Cc2cc(CC)c(N)c(CC)c2)cc(CC)c1N`, the AC50 is 1.62 µM (active). Take `CC(C)(C)c1cc(Cc2cc(C(C)(C)C)c(O)c(C(C)(C)C)c2)cc(C(C)(C)C)c1O`: the call was inactive. For the compound `O=C1OC(=O)c2ccc3c4c(ccc1c24)C(=O)OC3=O`, the compound was classed as inactive. As for `OCCC(O)CO` (configuration not stated), the outcome was inactive. With `Cc1ccc(O)cn1`, the outcome was inactive. On to `CCOC(OCC)OCC`, for which the outcome was inactive. For `Brc1ccccn1`, the call was inactive. As to `O=S(=O)(O)CCC(F)(F)C(F)(F)C(F)(F)C(F)(F)F`, the call was inactive.

Regarding `C[C@]12CC[C@H]3C(=CCc4cc(O)ccc43)[C@@H]1CCC2=O`, the call was inactive. With `CCCCC(CC)COC(=O)c1ccc(N(C)C)cc1` (configuration not stated), the half-maximal activity concentration (AC50) is 27.4 µM (active). Regarding `CN(C)C(C)(C)CO`, the compound was classed as inactive.

Consider `O=S(=O)(O)c1ccc(Cl)cc1`, for which the compound was classed as inactive. Consider `N#Cc1ccccc1O`, for which the outcome was inactive. Same read-out and setting: as for `CN(N=O)C(=O)N[C@@H]1[C@@H](O)[C@H](O)[C@@H](CO)O[C@@H]1O`, the entry is “inactive”. With `O=C1c2c(O)ccc(Nc3ccc(CCO)cc3)c2C(=O)c2c([N+](=O)[O-])ccc(O)c21`, the concentration at half-maximal activity (AC50) was 6.59 µM (active). As to `CC(=O)CCC(C)C`, the compound was classed as inactive. Take `O=c1[nH]cccc1O`: the result was inactive.

Consider `CCOCN(C(=O)CS(=O)(=O)O)c1c(C)cccc1CC`, for which the outcome was inactive.

For `c1ccc(C[P+](c2ccccc2)(c2ccccc2)c2ccccc2)cc1`, the AC50 is 55.7 µM (active). As for `CCc1ccc(C)nc1`, the result was inactive. For the compound `Nc1c(Br)cc([N+](=O)[O-])cc1Br`, the concentration at half-maximal activity (AC50) was 27.4 µM (active). Regarding `CC(=O)c1ccccc1N`, the compound was classed as inactive. For `OCC1CCCO1` (configuration not stated), the outcome was inactive. Turning to `CCCCCCCC/C=C\CCCCCCCC(=O)OCC(O)CO` (configuration not stated), the AC50 was 68.4 µM (active).

Take `Cc1ccc([N+](=O)[O-])c(C)c1`: the result was inactive. `Brc1nc2ccccc2s1`: the half-maximal activity concentration (AC50) was 23.6 µM (active). On to `O=C1c2ccccc2C(=O)c2c(Cl)cccc21`, for which the outcome was inactive. For the compound `OCCCCC(F)(F)C(F)(F)C(F)(F)C(F)(F)F`, the outcome was inactive. Turning to `C[Si](C)O[Si](C)C`, the outcome was inactive. `CCC/C=C/CO`: the compound was called inactive. Still for that read-out and setting: as for `CC(=O)C=O`, the entry is “inactive”; as for `CCCCOC(=O)[C@H](C)O`, “inactive”.
